PubChem BioAssay (NCI)
About 83,000 compounds went through this panel and 20% of them were active in at least one assay; those are over-represented in the sample as a whole.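 In brief: 96-well plates, 48 h treatment, single concentration, percent growth endpoint.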 Active and inactive are the calls of the source. How the source made its calls: active means growth percent below 10; inactive means the rest.

What was measured:
Assay in all cases: NCI-60 one-dose screen, 48 h (100 = growth as untreated, 0 = no growth, -100 = all killed)
Details in all cases: 10 µM unless noted
[1] = test system: HCT-15 colon
[2] = test system: HT29 colon
[3] = test system: SNB-75 CNS
[4] = test system: SNB-19 CNS
[5] = test system: U251 CNS
[6] = test system: PC-3 prostate
[7] = test system: SK-MEL-5 melanoma
[8] = test system: UACC-62 melanoma
[9] = test system: LOX IMVI melanoma
[10] = test system: SK-MEL-28 melanoma

Measured: growth

CC[C@]12C=CCN3CC[C@@]4(c5ccc(OC)cc5N(C)[C@H]4[C@@](O)(C(=O)OC)[C@@H]1OC(=O)CCC[P+](c1ccccc1)(c1ccccc1)c1ccccc1)[C@@H]32
active: [2] 2.42% | [3] -4.39% | [5] 4.03% | [6] 2.13% | [7] -91.5% | [8] -59.3% | [9] 8.81%
inactive: [1] 101% | [4] 11% | [10] 20.9%

COc1ccc2[nH]cc(-c3nc(-c4c[nH]c5c(Cl)nccc45)cs3)c2c1
inactive: [2] 15.8% | [3] 54.1% | [4] 63.9% | [5] 17.5% | [6] 31% | [7] 55.6% | [8] 52% | [9] 13.2% | [10] 42%
active: [1] -16.1%

Cc1ccc2c(-n3nc(C#N)c(C#N)c3N)cc(=O)[nH]c2c1
inactive: [1] 87.9% | [2] 93.7% | [3] 110% | [4] 88.6% | [5] 86.4% | [6] 71.1% | [7] 93.5% | [8] 80.2% | [9] 81% | [10] 94.1%

Cc1c(Cl)cccc1C(=O)Nc1nc2c(s1)CN(C(=O)c1ccc(C(F)(F)F)cc1)CC2
active: [2] 1.63% | [3] 6.65% | [6] 7.45% | [7] 8.01%
inactive: [1] 15% | [4] 34.6% | [5] 17.7% | [8] 37.6% | [9] 20.2% | [10] 59.1%

C[C@H](C(=O)N(CCc1ccc(Cl)c(Cl)c1)Cc1cncs1)[C@@H]1CC[C@H](C[C@H](C)n2cc(CN3CCC(c4ccc(Cl)cc4)CC3)nn2)O1
inactive: [1] 99.6% | [2] 102% | [3] 97.6% | [4] 94.5% | [5] 100% | [6] 86.5% | [7] 101% | [8] 90.3% | [9] 98.3% | [10] 102%

COc1cccc(NCc2nnc(Nc3ccc(Cl)cc3)c3ccccc23)c1
inactive: [4] 17.8%
active: [1] -18.1% | [2] -21% | [3] -6.06% | [5] -56.2% | [6] -13.6% | [7] -98.5% | [8] -29.2% | [9] -58.7% | [10] -16.1%

CNC(=O)c1cc(Oc2ccc3c(c2)sc2nc(-c4ccc(OC)cc4)cn23)ccn1
inactive: [1] 52.7% | [2] 65.6% | [3] 76.8% | [4] 79.8% | [5] 81.8% | [6] 58.3% | [7] 20.3% | [8] 40.2% | [9] 82.1% | [10] 67.9%

CCN1C(=O)N(CC)C2C1NN=c1s/c(=C\c3ccc[nH]3)c(=O)n12 (stereo not given)
active: [2] -10.4% | [3] -23.6% | [5] 9.08%
inactive: [1] 24.4% | [4] 24.9% | [6] 19.6% | [7] 30% | [8] 25.7% | [9] 43% | [10] 46%

CC(=C(c1ccc(OCCN2CCCCC2)cc1)c1ccc(OCCN2CCCCC2)cc1)c1ccc(Cl)cc1
active: [1] -88.3% | [2] -86.3% | [3] -97.3% | [4] -91.2% | [5] -90.7% | [6] -82.4% | [7] -96.9% | [8] -76.9% | [9] -94.5% | [10] -96.1%

COC(=O)CCC/C=C\C[C@H]1C=CC(=O)/C1=C/C[C@@H](O)C/C=C\CC(F)(F)F
inactive: [3] 68.3% | [4] 33.7%
active: [1] -18.5% | [2] -42.6% | [5] -69.1% | [6] -16.2% | [7] -89.7% | [8] -37.2% | [9] -82.7% | [10] -25.5%

Cc1ccc(-c2nc(/C=C3/C(=O)Nc4ccc(F)cc43)c3ccccn23)cc1
active: [1] -3.43%
inactive: [2] 17.2% | [3] 92.2% | [4] 95% | [5] 64.3% | [6] 68.1% | [7] 86.7% | [8] 74.7% | [9] 63.8% | [10] 103%

CC(C)CCN(CCC(C)C)CC(O)c1cc2c(c3ccccc13)CCCC2 (stereo not given)
inactive: [1] 59.4% | [2] 32.2% | [3] 91.6% | [4] 97.8% | [5] 72.9% | [6] 66.4% | [7] 72.7% | [8] 49.8% | [9] 51.9% | [10] 94.7%

C=C1C(=O)O[C@H]2[C@H]1CC/C(Cn1cc(CCC)nn1)=C\CC[C@@]1(C)O[C@@H]21
inactive: [3] 75.8% | [4] 73.3% | [5] 73.7% | [6] 64.4% | [7] 53.1%
active: [1] -1.47% | [2] -9.05% | [8] 4.67% | [9] -29.3% | [10] 7.96%

Nc1nc(N)c(N=Nc2ccccc2)c(-c2ccccc2)n1
inactive: [1] 58.6% | [2] 51.1% | [4] 69.5% | [5] 72.4% | [6] 35.8% | [7] 46.9% | [8] 41.4% | [9] 42.6% | [10] 76.2%
active: [3] -0.588%

CCN(CC)CCCN1C(=O)c2c(c(C)c3c(oc4ccc(O)cc43)c2C)C1=O
inactive: [3] 90.4% | [4] 77.4% | [5] 47.3% | [6] 79.7% | [7] 48.4% | [8] 96% | [10] 81.8%
active: [1] -77.5% | [2] -40.3% | [9] -95.8%

N#C/C(=C\c1cn(Cc2ccccc2)c2ccccc12)C(=O)Nc1ncc(Cc2ccccc2Cl)s1
active: [3] -12.7% | [5] -9.08% | [8] -40.4%
inactive: [1] 35.7% | [2] 28.2% | [4] 72.4% | [6] 40.6% | [7] 57.6% | [9] 24.7% | [10] 29.9%

CC1=C2[C@@H](CC1)[C@]1(C)O[C@@](c3ccccc3)(C[C@H]1OC(=O)CO)[C@H]2OC(=O)/C=C/c1ccccc1
inactive: [1] 92.6% | [2] 87.2% | [4] 96.1% | [5] 88.4% | [6] 63.2% | [7] 88.9% | [8] 79% | [9] 82.1% | [10] 117%
active: [3] -50.7%

O=C(CC(=O)Nc1cccc(C(=O)O)c1)Nc1cccc(C(=O)O)c1
inactive: [1] 106% | [2] 97.6% | [3] 73.3% | [4] 102% | [5] 104% | [6] 92.5% | [7] 100% | [8] 94.6% | [9] 103% | [10] 100%

N=C(N)c1ccc(-c2ccc(-c3ccccc3)s2)cc1
inactive: [3] 108% | [4] 50.1% | [6] 51.3% | [7] 95.5% | [8] 94.9% | [10] 113%
active: [1] -28.3% | [2] -5% | [5] 9.73% | [9] -70.2%

O=C1NC(=O)/C(=C/c2c(-c3ccccc3)nc3sc(COc4ccccc4)nn23)S1
inactive: [1] 97.2% | [2] 117% | [3] 108% | [4] 95.6% | [5] 96.7% | [6] 111% | [7] 97.9% | [8] 90% | [9] 57% | [10] 110%

COc1ccc(C2=NN(C(C)=O)C(c3cn(-c4ccccc4)nc3-c3ccc(Cl)cc3)C2)cc1 (stereo not given)
active: [2] -6.18% | [3] -4.48% | [5] -7.11% | [9] 0.526%
inactive: [1] 17.1% | [4] 34.2% | [6] 34.3% | [7] 27.1% | [8] 20% | [10] 56.3%

COc1ccc(C(=S)N2CCN(c3ccc(Cl)cc3)CC2)cc1
inactive: [1] 116% | [2] 102% | [3] 112% | [4] 86.3% | [5] 101% | [6] 103% | [7] 96.8% | [8] 84.5% | [9] 104% | [10] 110%

CN1CCN(CCOc2ccc(-c3cnc4c(-c5ccc(F)cc5)cnn4c3)cc2)CC1
active: [1] -15.8% | [2] 1.11% | [9] -78.5%
inactive: [3] 68% | [4] 82% | [5] 38.2% | [6] 47.5% | [7] 61.2% | [8] 50.7% | [10] 79.4%

CC(C)=CCNc1ncnc2c1ncn2C1OC(CO)C(O)C1O (stereo not given)
inactive: [4] 13.5% [1 mM] | [5] 35.2% [1 mM] | [7] 49.4% [1 mM] | [8] 27.5% [1 mM] | [10] 79.5% [1 mM]
active: [1] -49.7% [1 mM] | [2] -5.71% [1 mM] | [3] -32.6% [1 mM] | [6] -25.8% [1 mM] | [9] -96.7% [1 mM]

C#CCn1cnc2cnc(Nc3cccc(NC(=O)C=C)c3)nc21
inactive: [1] 91.7% [6.25 µM] | [2] 70.5% [6.25 µM] | [3] 86.2% [6.25 µM] | [4] 88.3% [6.25 µM] | [5] 75.5% [6.25 µM] | [7] 92.4% [6.25 µM] | [8] 62.5% [6.25 µM] | [9] 82.7% [6.25 µM] | [10] 82.2% [6.25 µM]
active: [6] 9.21% [6.25 µM]

CCN(CC)CCCOc1ccc2ncnc(Nc3ccc(Oc4cccc(C(F)(F)F)c4)c(Cl)c3)c2c1
inactive: [3] 33.9% | [4] 30.9%
active: [1] -33.6% | [2] -44.6% | [5] -28.6% | [6] 8.76% | [7] -100% | [8] -33.8% | [9] -100% | [10] -89.1%
